Assay results reported in PubChem BioAssay (NCI).
About 83,000 compounds went through this panel and 20% of them were active in at least one assay; those are over-represented in the sample as a whole.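 Single-dose data. Exposure time 48 hours. Values below 10 considered active.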 Unmarked numbers belong to inactive results. Calls of active or inactive are those of the source.

What was measured:
Assay in all cases: NCI-60 one-dose screen, 48 h (100 = growth as untreated, 0 = no growth, -100 = all killed)
Conditions in all cases: 10 µM unless noted
[1] = system: OVCAR-8 ovarian
[2] = system: OVCAR-5 ovarian
[3] = system: OVCAR-4 ovarian
[4] = system: SK-OV-3 ovarian
[5] = system: IGROV1 ovarian
[6] = system: OVCAR-3 ovarian
[7] = system: NCI/ADR-RES ovarian
[8] = system: T-47D breast
[9] = system: BT-549 breast
[10] = system: MDA-MB-435 melanoma
[11] = system: SW-620 colon
[12] = system: MCF7 breast
[13] = system: HCT-116 colon
[14] = system: HCC-2998 colon
[15] = system: KM12 colon
[16] = system: HS 578T breast

`C=C(C)[C@@H]1CC[C@]2(C(=O)OCCOCCOCC[P+](c3ccccc3)(c3ccccc3)c3ccccc3)CC[C@]3(C)[C@H](CC[C@@H]4[C@@]5(C)CC[C@H](C)C(C)(C)[C@@H]5CC[C@]43C)[C@@H]12` was tested, and the growth [1] was -81.3% (active), the growth [2] was -72.2% (active) and the growth [3] was -85.6% (active). The growth [4] was -96.9% (active), the growth [5] was -70.5% (active) and the growth [6] was -91.7% (active). The growth [7] was -59.8% (active), the growth [8] was -68.5% (active) and the growth [9] was -93% (active). For the same compound, the growth [10] was -93.7% (active), the growth [11] was -83.5% (active) and the growth [12] was -77% (active). The growth [13] was -88.4% (active), the growth [14] was -85.5% (active) and the growth [15] was -81.3% (active).
With `COc1cc2nc3c(=O)n(CCN(C)C)cnn3c(=O)c2cc1OC` the growth [1] was 111%, the growth [2] was 99% and the growth [3] was 101%. For the same compound, the growth [4] was 104%, the growth [5] was 100% and the growth [6] was 103%. The growth [16] was 92.8%, the growth [7] was 98.3% and the growth [8] was 112%. The growth [9] was 98.6%, the growth [10] was 97.3% and the growth [11] was 97%. For the same compound, the growth [12] was 95.9%, the growth [13] was 101% and the growth [14] was 99.3%. The growth [15] was 95.1%.
`COc1cc(C2=NN(c3ccccc3)C(c3cccc(Nc4ccnc5cc(C(F)(F)F)ccc45)c3)C2)cc(OC)c1OC` (configuration not stated) gave a growth [1] of 91.7%, a growth [2] of 104% and a growth [3] of 91%. For the same compound, the growth [4] was 94.7%, the growth [5] was 77.9% and the growth [6] was 88.1%. It also gave a growth [16] of 99%, a growth [7] of 80.9% and a growth [8] of 76.5%. It also gave a growth [9] of 114%, a growth [10] of 104% and a growth [11] of 94.8%. For the same compound, the growth [12] was 80.6%, the growth [13] was 89.7% and the growth [14] was 90%. For the same compound, the growth [15] was 88.1%.
With `COC(=O)c1cc2c3c(cc(O)c2[nH]1)N(C(=O)C1Cc2cc(OC)c(OC)c(OC)c2N1)CC3CCl` (configuration not stated) the growth [1] was -50.5% (active), the growth [2] was -61.1% (active) and the growth [3] was -98.7% (active). For the same compound, the growth [4] was -44.9% (active), the growth [5] was -10.6% (active) and the growth [6] was -83% (active). The growth [16] was 1.21% (active), the growth [7] was -34.6% (active) and the growth [8] was -48.9% (active). The growth [9] was -84.6% (active), the growth [10] was -14% (active) and the growth [11] was -10.8% (active). The growth [12] was -5.51% (active), the growth [13] was -63.3% (active) and the growth [14] was -73.2% (active). The growth [15] was -29.4% (active).
Compound `COCCOCCOCc1n(Cc2ccc3ccccc3n2)c2ccccc2[n+]1Cc1ccc2ccccc2n1` has a growth [1] of 19.9%, a growth [2] of 40.6% and a growth [3] of 15.4%. For the same compound, the growth [4] was 21.3%, the growth [5] was 20.2% and the growth [6] was 7.54% (active). The growth [16] was 47.1%, the growth [7] was 102% and the growth [8] was -4.32% (active). For the same compound, the growth [9] was 9.81% (active), the growth [10] was 11% and the growth [11] was 36.2%. The growth [12] was 9.35% (active), the growth [13] was 18.9% and the growth [14] was 23.2%. For the same compound, the growth [15] was 12%.
`COc1ccc(/C=C/C(=O)/C=C(/C=C/c2ccc(OC)c(OC)c2)OB(F)F)cc1OC` was tested, and the growth [1] was 5.06% (active), the growth [2] was 65.2% and the growth [3] was 44.8%. For the same compound, the growth [4] was 81.9%, the growth [5] was 49.6% and the growth [6] was -8.63% (active). It also gave a growth [16] of 50.2%, a growth [8] of 35.5% and a growth [9] of 44.3%. The growth [10] was 8.23% (active), the growth [11] was -21.8% (active) and the growth [12] was 20.1%. For the same compound, the growth [13] was -45.6% (active), the growth [14] was 102% and the growth [15] was 36.1%.
In the case of `OCCNc1nc(NCCO)nc(Nc2ccc(C3=NN(c4cc(Cl)cc(Cl)c4)C(c4ccccc4)C3)cc2)n1` (configuration not stated), the growth [1] was 48.9%, the growth [2] was 85.8% and the growth [3] was 57.7%. It also gave a growth [4] of 94.5%, a growth [5] of 57.5% and a growth [6] of 26.2%. The growth [16] was 62.9%, the growth [7] was 57.2% and the growth [8] was 63.6%. It also gave a growth [9] of 59.4%, a growth [10] of 49.5% and a growth [11] of 60%. For the same compound, the growth [12] was 16.3%, the growth [13] was 33.8% and the growth [14] was 52.8%. It also gave a growth [15] of 27.9%.
Work on `C=C1C(=O)O[C@H]2[C@H]1CC/C(COC(=O)Nc1nc3ccccc3[nH]1)=C\CC[C@@]1(C)O[C@@H]21` yielded a growth [1] of 80.8%, a growth [2] of 127% and a growth [3] of 81.3%. For the same compound, the growth [4] was 89.1%, the growth [5] was 27.9% and the growth [6] was 17.3%. It also gave a growth [8] of 50.3%, a growth [9] of 77.3% and a growth [10] of 45.8%. The growth [11] was 16.4%, the growth [12] was 20.1% and the growth [13] was 12%. It also gave a growth [14] of 102% and a growth [15] of 94.9%.
`C=CCn1c(CN2CCN(c3cc4c(cc3F)c(=O)c(C(=O)O)cn4C3CC3)CC2)n[nH]c1=S` showed a growth [1] of 100%, a growth [2] of 94% and a growth [3] of 105%. For the same compound, the growth [4] was 108%, the growth [5] was 96.2% and the growth [6] was 102%. The growth [16] was 95%, the growth [7] was 99.2% and the growth [8] was 103%. It also gave a growth [9] of 105%, a growth [10] of 102% and a growth [11] of 105%. For the same compound, the growth [12] was 95.7%, the growth [13] was 105% and the growth [14] was 107%. It also gave a growth [15] of 99.4%.
`CCCCn1c(=O)c(/C=C/C(=O)/C=C/c2ccc(OC)cc2)cc2cc(Cl)ccc21` was tested, and the growth [1] was 5.24% (active), the growth [2] was 94.9% and the growth [3] was 42.9%. The growth [4] was 108%, the growth [5] was 59.1% and the growth [6] was 19.5%. For the same compound, the growth [16] was 90.9%, the growth [7] was 42.5% and the growth [8] was 69.6%. The growth [9] was 89.4%, the growth [10] was 95.6% and the growth [11] was 18.3%. For the same compound, the growth [12] was 34.4%, the growth [13] was -67.1% (active) and the growth [14] was 90.7%. The growth [15] was 25.9%.
Work on `C=C(C)[C@@H]1CC[C@]2(C(=O)N=C=S)CC[C@]3(C)[C@H](CC[C@@H]4[C@@]5(C)CCC(=O)C(C)(C)[C@@H]5CC[C@]43C)[C@@H]12` yielded a growth [1] of 24.3%, a growth [2] of 49.1% and a growth [3] of 31.4%. For the same compound, the growth [4] was 14.7%, the growth [5] was 66.2% and the growth [6] was 25.7%. For the same compound, the growth [16] was 33%, the growth [7] was 28.2% and the growth [8] was 18.1%. The growth [9] was 47.3%, the growth [10] was 47.1% and the growth [11] was 28.8%. It also gave a growth [12] of 16.4%, a growth [13] of 13.8% and a growth [14] of 43.3%. For the same compound, the growth [15] was 21.2%.
`Nc1c(C(=O)Nc2ccccc2)sc2nc3c(cc12)CN(C(=O)OCc1ccccc1)CC3` showed a growth [1] of 68.9%, a growth [2] of 91.7% and a growth [3] of 75.4%. The growth [4] was 43.7%, the growth [5] was 56.4% and the growth [6] was 16%. The growth [16] was 53.5%, the growth [7] was 45.6% and the growth [8] was 68.2%. For the same compound, the growth [9] was 52.1%, the growth [10] was -8.75% (active) and the growth [11] was 30.1%. The growth [12] was 21.1%, the growth [13] was 28.7% and the growth [14] was 77.5%. The growth [15] was 39.1%.
Compound `C=C(C)[C@@H]1CC[C@]2(C(N)=O)CC[C@]3(C)[C@H](CC[C@@H]4[C@@]5(C)CCCNC(C)(C)[C@@H]5CC[C@]43C)[C@@H]12` has a growth [1] of 82.1%, a growth [2] of 82.9% and a growth [3] of 83.6%. The growth [4] was 87.5%, the growth [5] was 84.2% and the growth [6] was 88.8%. The growth [16] was 74.9%, the growth [7] was 84.6% and the growth [8] was 55.9%. It also gave a growth [9] of 85.2%, a growth [10] of 78.7% and a growth [11] of 75.5%. The growth [12] was 45.3%, the growth [13] was 55.8% and the growth [14] was 98.2%. The growth [15] was 79.8%.
With `Nc1ccc(C2=NN(C(=O)c3cc(-c4ccc(Cl)cc4)nc4ccccc34)C(c3ccccc3)C2)cc1` (configuration not stated) the growth [1] was 37.5%, the growth [2] was 73.4% and the growth [4] was 24.6%. The growth [5] was 50.9%, the growth [6] was 3.55% (active) and the growth [16] was 29.4%. It also gave a growth [7] of 12.7%, a growth [8] of 30.8% and a growth [9] of 35.1%. For the same compound, the growth [10] was -24.3% (active), the growth [11] was 22.5% and the growth [12] was 12.7%. It also gave a growth [13] of 24.7%, a growth [14] of 59.6% and a growth [15] of 24.5%.
Compound `O=C(CN1N=C(c2ccc(F)cc2)CCC1=O)Nc1nccs1` has a growth [1] of 98.6%, a growth [2] of 107% and a growth [3] of 97.6%. The growth [4] was 97.7%, the growth [5] was 100% and the growth [6] was 113%. The growth [16] was 100%, the growth [7] was 109% and the growth [8] was 83.7%. The growth [9] was 101%, the growth [10] was 102% and the growth [11] was 91.6%. For the same compound, the growth [12] was 93.8%, the growth [13] was 104% and the growth [14] was 97.6%. The growth [15] was 107%.
For `N#Cc1c(-c2ccc(F)cc2)nc(N/N=C/c2cccc(O)c2)nc1N1CCOCC1`, the growth [1] was 69.7%, the growth [2] was 108% and the growth [3] was 79.7%. The growth [4] was 93.9%, the growth [5] was 61.4% and the growth [6] was 78.6%. The growth [16] was 84.4%, the growth [7] was 72.8% and the growth [8] was 89.2%. The growth [9] was 93.4%, the growth [10] was 93.4% and the growth [11] was 73.7%. For the same compound, the growth [12] was 72.4%, the growth [13] was 71% and the growth [14] was 95.1%. For the same compound, the growth [15] was 86%.
`COc1ccc(-n2cc(-c3ccc(Cl)c(Cl)c3)[nH]c2=O)cc1OC` gave a growth [2] of 90%, a growth [3] of 89.9% and a growth [4] of 101%. It also gave a growth [5] of 102%, a growth [6] of 111% and a growth [16] of 102%. The growth [7] was 105%, the growth [8] was 92.1% and the growth [9] was 94.2%. The growth [10] was 99.7%, the growth [11] was 73.5% and the growth [12] was 84.7%. For the same compound, the growth [13] was 90.4%, the growth [14] was 96% and the growth [15] was 95.3%.
For `C#Cc1cccc(Nc2ncnc3ccc(NC(=O)c4ccccc4)cc23)c1`, the growth [1] was 81.1%, the growth [2] was 83.4% and the growth [3] was 80.4%. It also gave a growth [4] of 75.3%, a growth [5] of 33.7% and a growth [6] of 66.2%. It also gave a growth [16] of 102%, a growth [7] of 69.8% and a growth [8] of 61.4%. It also gave a growth [9] of 74.6%, a growth [10] of 84% and a growth [11] of 100%. The growth [12] was 72.1%, the growth [13] was 76% and the growth [14] was 97.7%. For the same compound, the growth [15] was 90%.
